Reference: PubChem BioAssay (NCI)
Compounds without any hit were thinned out: in the full panel of roughly 83,000, 20% have a hit.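 Results are percent growth after 48 hours of single-concentration exposure. 100 means growth as in untreated cells, lower positive values show inhibition; negative values down to -100 show cell death.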 Unmarked numbers belong to inactive results. Calls of active or inactive are those of the source. The calls were made as follows: active = growth percent below 10; inactive = the rest.

tested on: OVCAR-3 ovarian; assay: NCI-60 one-dose screen, 48 h (100 = growth as untreated, 0 = no growth, -100 = all killed); details: 10 µM unless noted

SMILES	growth
O=C(c1ccccc1)C(Cl)C(Cl)c1ccccc1 (stereo not drawn)	2.77% (active)
Cc1cc(Cl)ccc1OC(C)C(=O)Nc1nnc(C2CC2)s1 (stereo not drawn)	110%
CCCCCCCCCCCCCCCCCCOc1cccc(CCOP(=O)(O)OCC[N+](C)(C)C)c1	86.9%
C=CCOc1ccc(/C(O)=C2\C(=O)C(=O)N(c3nccs3)C2c2ccccc2F)cc1 (stereo not drawn)	93.5%
CC/C(=C(\c1ccc(O)cc1)c1ccc(OCCN(C)CCN(C)C(=O)CCC(=O)c2c(C)[nH]c(/C=C3\N=C(c4ccc[nH]4)C=C3OC)c2C)cc1)c1ccccc1	89.1%
Cc1ccc(Oc2nc3ccccc3cc2-c2nnc(Cn3c(COc4ccccc4)nc4ccccc43)o2)cc1	35.7%
CCOC(=O)c1cc(/C(=N\O)c2cc(OC)c(OC)c(OC)c2)n2cc(C)cc(C)c12	-8.99% (active)
NC(=O)c1ccc2c(c1)OCO2	107%
O=c1c2cccc3c(Nc4ccc(F)cc4)ccc(c32)c2nc3ccccc3n12	94%
C=C1C(=O)O[C@H]2[C@H]1CC/C(COC(=O)NCc1cc(OC)c(OC)c(OC)c1)=C\CC[C@@]1(C)O[C@@H]21	21.2%
Cc1cc(C(=O)O)c(N)c(C)n1	110%
Cc1ccc(Nc2ncnc3c2sc2ncccc23)cc1	109%
O=C1CCC(=O)N1Cc1ccccc1	102%
COc1ncc(-c2ccc3ncnc(Nc4cccc(Cl)c4)c3c2)cc1NS(=O)(=O)C1CC1	20.1%
COc1cc(NC(=O)CCl)ccc(=O)c1	61.1%
CCCCCCCC/C=C\CCCCCCCCOc1ccccc1CCOP(=O)(O)OCC[N+](C)(C)C	56.4%

SMILES	growth
COC(=O)c1ccc(C)cc1	106%
COc1ccc(/C(=N/O)c2cc(OC)c(OC)c(OC)c2)c(OC)c1N	1.89% (active)
COc1ccc(C2CC(=O)Nc3c2c(C)nn3-c2nc3ccccc3[nH]2)cc1OC (stereo not drawn)	83.2%
C=C1C(=O)O[C@H]2[C@H]1CC/C(COC(=O)NCCc1cccc(OC)c1)=C\CC[C@@]1(C)O[C@@H]21	-20% (active)
COc1ccc(-c2cn[nH]c2-c2cc(OC)c3c(c2)OCCO3)cc1	-36.6% (active)
CCN(Cc1ccccc1)c1ccc(SC#N)cc1	46.2%
Cc1ccc2c(c1)C(C)Cc1c(ncnc1-n1cnc3ccccc31)N2C (stereo not drawn)	-34.7% (active)
Cc1nc2sccn2c1-c1csc(Nc2ccccc2Cl)n1	47.7%
Cc1nc2scc(-c3ccccc3)n2c(=O)c1CCO	100%
COc1ccc(/C=C\c2cc(OC)c(OC)c(OC)c2)c(NS(=O)(=O)c2ccc(C(C)(C)C)cc2)c1O	0.435% (active)
CCCCCCOc1ccc(C2(Cl)c3ccccc3N(C)c3ccccc32)cc1	32.1%
CC(C)C[C@H](NC(=O)[C@H](Cc1ccccc1)n1ccc(N2CCCCC2)cc1=O)B(O)O	-29.3% (active)
Cc1ccccc1C(=O)c1ccccc1C(=O)O	107%
CC1CCc2c(sc(NC(=O)CSc3nnc4ccccn34)c2C(N)=O)C1 (stereo not drawn)	104%
COc1ccc2c(c1)C=CC(C#N)N2C(=O)c1ccccc1 (stereo not drawn)	-23.7% (active)

tested on: HS 578T breast; assay: as above; details: 10 µM unless noted

SMILES	growth
CC(Br)C(O)c1cc2c(cc1Br)OCO2 (stereo not drawn)	103%
OC1CC2c3ccccc3C1c1ccccc12 (stereo not drawn)	104%
O=C(c1ccccc1)C(Cl)C(Cl)c1ccccc1 (stereo not drawn)	83.7%
Cc1cc(Cl)ccc1OC(C)C(=O)Nc1nnc(C2CC2)s1 (stereo not drawn)	-24.6% (active)
Cc1sc2nc(CSc3nnc(-c4ccco4)o3)[nH]c(=O)c2c1C	115%
CCCCCCCCCCCCCCCCCCOc1cccc(CCOP(=O)(O)OCC[N+](C)(C)C)c1	93.1%
C=CCOc1ccc(/C(O)=C2\C(=O)C(=O)N(c3nccs3)C2c2ccccc2F)cc1 (stereo not drawn)	104%
CC/C(=C(\c1ccc(O)cc1)c1ccc(OCCN(C)CCN(C)C(=O)CCC(=O)c2c(C)[nH]c(/C=C3\N=C(c4ccc[nH]4)C=C3OC)c2C)cc1)c1ccccc1	83.6%
Cc1ccc(Oc2nc3ccccc3cc2-c2nnc(Cn3c(COc4ccccc4)nc4ccccc43)o2)cc1	72.4%
CCOC(=O)c1cc(/C(=N\O)c2cc(OC)c(OC)c(OC)c2)n2cc(C)cc(C)c12	11.4%
NC(=O)c1ccc2c(c1)OCO2	98.7%
NC(=O)NNC(=O)c1ccccc1	108%
O=c1c2cccc3c(Nc4ccc(F)cc4)ccc(c32)c2nc3ccccc3n12	73.6%
C=C1C(=O)O[C@H]2[C@H]1CC/C(COC(=O)NCc1cc(OC)c(OC)c(OC)c1)=C\CC[C@@]1(C)O[C@@H]21	71.5%
Cc1ccc(Nc2ncnc3c2sc2ncccc23)cc1	102%
O=C1CCC(=O)N1Cc1ccccc1	102%

SMILES	growth
COc1ncc(-c2ccc3ncnc(Nc4cccc(Cl)c4)c3c2)cc1NS(=O)(=O)C1CC1	13.6%
O=C(Nc1ccc(I)cc1)c1cccc([N+](=O)[O-])c1O	42.6%
COc1cc(NC(=O)CCl)ccc(=O)c1	72.2%
CCCCCCCC/C=C\CCCCCCCCOc1ccccc1CCOP(=O)(O)OCC[N+](C)(C)C	88%
COC(=O)c1ccc(C)cc1	99.5%
COc1ccc(/C(=N/O)c2cc(OC)c(OC)c(OC)c2)c(OC)c1N	8.77% (active)
C=C1C(=O)O[C@H]2[C@H]1CC/C(COC(=O)NCCc1cccc(OC)c1)=C\CC[C@@]1(C)O[C@@H]21	57.9%
COc1ccc(-c2cn[nH]c2-c2cc(OC)c3c(c2)OCCO3)cc1	3.05% (active)
Cc1nc2sccn2c1-c1csc(Nc2ccccc2Cl)n1	76.7%
C=CCc1cc(Cl)cc2c(OC(C)=O)c(C(C)=O)c(-c3ccccc3)nc12	102%
COc1ccc(/C=C\c2cc(OC)c(OC)c(OC)c2)c(NS(=O)(=O)c2ccc(C(C)(C)C)cc2)c1O	35.4%
CCCCCCOc1ccc(C2(Cl)c3ccccc3N(C)c3ccccc32)cc1	54.7%
CC(C)C[C@H](NC(=O)[C@H](Cc1ccccc1)n1ccc(N2CCCCC2)cc1=O)B(O)O	22%
Cc1ccccc1C(=O)c1ccccc1C(=O)O	106%
CC1CCc2c(sc(NC(=O)CSc3nnc4ccccn34)c2C(N)=O)C1 (stereo not drawn)	114%
COc1ccc2c(c1)C=CC(C#N)N2C(=O)c1ccccc1 (stereo not drawn)	14.9%
